Drawing on ChEMBL document CHEMBL3988442, “University of Dundee, Small-Polar-MMV Screening Library” (2021), this text covers Percent Effect for eleven molecules.

Each structure is given as a SMILES string. For some assays here: Potency and affinity values are given separately.

What all share (set-up): scale not given: direction of the effect not stated beside the values
The target in test [1] is Protein translocase subunit SecA (Escherichia coli (strain K12)) (UniProt P10408). The test is described as follows: Assay to Identify E. coli SecA ATPase Inhibitors. Type of test: functional. The conditions noted are these: 30 µM.
Sequence of Protein translocase subunit SecA (Escherichia coli (strain K12)) (P10408 whole entry): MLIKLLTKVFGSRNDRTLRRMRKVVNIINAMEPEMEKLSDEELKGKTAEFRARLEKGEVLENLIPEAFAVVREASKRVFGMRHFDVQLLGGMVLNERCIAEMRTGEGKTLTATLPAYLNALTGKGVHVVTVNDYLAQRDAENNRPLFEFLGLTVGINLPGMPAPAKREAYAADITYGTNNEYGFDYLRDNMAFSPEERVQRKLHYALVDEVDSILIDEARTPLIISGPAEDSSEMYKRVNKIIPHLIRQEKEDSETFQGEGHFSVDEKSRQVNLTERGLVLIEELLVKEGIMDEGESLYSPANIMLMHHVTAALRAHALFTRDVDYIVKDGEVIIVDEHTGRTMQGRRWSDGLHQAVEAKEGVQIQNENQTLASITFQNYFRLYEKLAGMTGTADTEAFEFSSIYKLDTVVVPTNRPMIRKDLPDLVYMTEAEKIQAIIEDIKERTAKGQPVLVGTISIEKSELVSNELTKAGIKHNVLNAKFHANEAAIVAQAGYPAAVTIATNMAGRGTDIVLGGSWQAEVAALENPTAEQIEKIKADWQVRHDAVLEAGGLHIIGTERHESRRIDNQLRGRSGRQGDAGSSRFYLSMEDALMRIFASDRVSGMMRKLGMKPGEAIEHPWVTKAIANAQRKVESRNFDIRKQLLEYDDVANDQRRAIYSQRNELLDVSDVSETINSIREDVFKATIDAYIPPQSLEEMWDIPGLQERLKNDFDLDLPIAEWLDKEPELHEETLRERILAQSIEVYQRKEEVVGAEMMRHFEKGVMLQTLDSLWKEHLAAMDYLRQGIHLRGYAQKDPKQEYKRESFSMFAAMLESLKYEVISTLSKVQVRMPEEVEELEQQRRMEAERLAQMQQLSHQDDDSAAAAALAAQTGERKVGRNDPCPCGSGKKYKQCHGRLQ
In test [2] the target is T1, Ubiquitin-activating enzyme e1, putative (Leishmania donovani (strain BPK282A1)) (UniProt E9BSI1).
T1 sequence (whole entry): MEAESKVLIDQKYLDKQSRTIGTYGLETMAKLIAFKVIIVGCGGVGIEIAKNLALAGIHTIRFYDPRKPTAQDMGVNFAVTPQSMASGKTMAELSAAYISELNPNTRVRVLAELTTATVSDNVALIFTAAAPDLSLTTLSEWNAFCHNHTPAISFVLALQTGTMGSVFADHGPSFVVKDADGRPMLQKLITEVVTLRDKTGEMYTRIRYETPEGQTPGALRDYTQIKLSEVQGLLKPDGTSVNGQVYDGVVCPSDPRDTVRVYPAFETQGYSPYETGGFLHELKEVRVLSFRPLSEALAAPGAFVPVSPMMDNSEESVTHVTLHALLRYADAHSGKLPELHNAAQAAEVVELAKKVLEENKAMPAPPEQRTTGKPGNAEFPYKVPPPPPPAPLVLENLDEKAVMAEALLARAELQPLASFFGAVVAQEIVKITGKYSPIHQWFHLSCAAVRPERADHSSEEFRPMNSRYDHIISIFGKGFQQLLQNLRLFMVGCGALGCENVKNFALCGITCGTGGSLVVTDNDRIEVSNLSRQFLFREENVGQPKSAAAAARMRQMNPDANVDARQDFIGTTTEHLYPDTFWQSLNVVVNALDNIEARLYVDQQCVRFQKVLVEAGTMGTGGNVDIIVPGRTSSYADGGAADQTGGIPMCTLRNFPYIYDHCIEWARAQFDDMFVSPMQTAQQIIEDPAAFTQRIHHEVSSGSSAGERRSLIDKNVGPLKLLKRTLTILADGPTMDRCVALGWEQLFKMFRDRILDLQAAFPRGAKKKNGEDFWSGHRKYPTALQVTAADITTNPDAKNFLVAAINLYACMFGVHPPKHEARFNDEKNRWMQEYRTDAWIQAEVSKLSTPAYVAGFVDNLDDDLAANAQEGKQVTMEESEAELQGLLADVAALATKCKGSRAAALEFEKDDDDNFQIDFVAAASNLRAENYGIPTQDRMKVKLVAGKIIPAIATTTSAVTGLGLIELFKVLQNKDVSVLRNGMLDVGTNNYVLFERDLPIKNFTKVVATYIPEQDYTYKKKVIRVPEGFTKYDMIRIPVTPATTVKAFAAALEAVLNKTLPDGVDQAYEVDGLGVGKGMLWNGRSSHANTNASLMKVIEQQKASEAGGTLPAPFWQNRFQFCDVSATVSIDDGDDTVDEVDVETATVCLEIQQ
The test is described as follows: Leishmania donovani Ubiquitin Activating Enzyme (LdE1). The conditions noted are these: 30 µM. Type of test: functional.

For test [3], the target named is Sialic acid-binding Ig-like lectin 9 (Homo sapiens) (UniProt Q9Y336). Briefly: Hs-Siglec9 ALPHAscreen SOP 20170721. The conditions noted are these: 10 µM. Background: Bead proximity is the source of the signal in Alpha formats.
Sequence of Sialic acid-binding Ig-like lectin 9 (Homo sapiens) (Q9Y336 whole entry): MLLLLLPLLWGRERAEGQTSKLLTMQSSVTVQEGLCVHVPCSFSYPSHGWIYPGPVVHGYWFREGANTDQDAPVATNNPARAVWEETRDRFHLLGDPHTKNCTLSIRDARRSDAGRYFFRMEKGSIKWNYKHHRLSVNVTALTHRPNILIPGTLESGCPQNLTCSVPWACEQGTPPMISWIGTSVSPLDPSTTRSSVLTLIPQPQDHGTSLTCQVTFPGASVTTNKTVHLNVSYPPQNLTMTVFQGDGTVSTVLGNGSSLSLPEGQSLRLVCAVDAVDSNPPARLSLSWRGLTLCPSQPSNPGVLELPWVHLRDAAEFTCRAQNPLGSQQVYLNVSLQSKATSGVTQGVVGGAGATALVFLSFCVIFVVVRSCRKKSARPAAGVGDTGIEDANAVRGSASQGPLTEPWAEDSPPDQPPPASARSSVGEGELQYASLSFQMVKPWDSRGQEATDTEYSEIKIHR
The test system of the next test is Trypanosoma cruzi. The test is described as follows: Trypanosoma cruzi phosphomannomutase and mannose-1-phosphate guanylyltransferase assay. The class given is functional. The conditions noted are these: 10 µM.
Test [4] has as its target T2, Arginase-2, mitochondrial (Homo sapiens) (UniProt P78540).
T2 sequence (whole entry): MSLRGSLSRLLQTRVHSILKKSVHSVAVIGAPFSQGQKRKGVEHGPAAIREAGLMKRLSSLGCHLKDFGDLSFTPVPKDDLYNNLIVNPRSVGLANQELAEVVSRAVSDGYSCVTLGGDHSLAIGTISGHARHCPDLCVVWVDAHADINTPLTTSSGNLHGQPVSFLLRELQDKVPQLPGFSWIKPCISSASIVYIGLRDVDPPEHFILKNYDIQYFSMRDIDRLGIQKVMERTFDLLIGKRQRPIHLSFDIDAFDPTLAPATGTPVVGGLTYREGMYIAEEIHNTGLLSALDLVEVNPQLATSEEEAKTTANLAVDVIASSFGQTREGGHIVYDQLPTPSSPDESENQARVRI
The test is described as follows: in vitro enzyme assay to detect the production of urea directly proportional to the activity of Arginase II. Also: in the data most compounds retested in dose-response had high values. Type of test: functional. The conditions noted are these: 33.3 µM.

The target in test [5] is T3, Proteasome subunit beta (Trypanosoma cruzi) (UniProt O96673).
T3 sequence (whole entry): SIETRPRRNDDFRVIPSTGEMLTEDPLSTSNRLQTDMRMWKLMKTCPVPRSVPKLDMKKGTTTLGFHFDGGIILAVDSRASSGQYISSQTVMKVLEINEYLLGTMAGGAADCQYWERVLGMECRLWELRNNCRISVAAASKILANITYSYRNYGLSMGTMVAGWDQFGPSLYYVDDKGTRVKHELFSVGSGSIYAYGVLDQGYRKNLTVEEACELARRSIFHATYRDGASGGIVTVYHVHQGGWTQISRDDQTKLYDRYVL
Briefly: Trypanosoma cruzi proteasome chymotrypsin-like activity (TcProtChymo) assay. Also: in the data most compounds retested in dose-response had high values. Type of test: functional. The conditions noted are these: 9.37 µM.

The species named for a further test is Homo sapiens. The test is described as follows: To identify inhibition of the IFN signalling (Jak-Stat) pathway via expression of an eGFP reporter gene under the control of an IFN-stimulated response element (ISRE) containing MxA promoter. The conditions noted are these: 30 µM. The class given is functional. On the technique in general: A reporter such as luciferase makes a cellular process visible.

The target of test [6] is T4, Tyrosyl-tRNA synthetase, putative (Trypanosoma cruzi (strain CL Brener)) (UniProt Q4DSP6).
T4 sequence (whole entry): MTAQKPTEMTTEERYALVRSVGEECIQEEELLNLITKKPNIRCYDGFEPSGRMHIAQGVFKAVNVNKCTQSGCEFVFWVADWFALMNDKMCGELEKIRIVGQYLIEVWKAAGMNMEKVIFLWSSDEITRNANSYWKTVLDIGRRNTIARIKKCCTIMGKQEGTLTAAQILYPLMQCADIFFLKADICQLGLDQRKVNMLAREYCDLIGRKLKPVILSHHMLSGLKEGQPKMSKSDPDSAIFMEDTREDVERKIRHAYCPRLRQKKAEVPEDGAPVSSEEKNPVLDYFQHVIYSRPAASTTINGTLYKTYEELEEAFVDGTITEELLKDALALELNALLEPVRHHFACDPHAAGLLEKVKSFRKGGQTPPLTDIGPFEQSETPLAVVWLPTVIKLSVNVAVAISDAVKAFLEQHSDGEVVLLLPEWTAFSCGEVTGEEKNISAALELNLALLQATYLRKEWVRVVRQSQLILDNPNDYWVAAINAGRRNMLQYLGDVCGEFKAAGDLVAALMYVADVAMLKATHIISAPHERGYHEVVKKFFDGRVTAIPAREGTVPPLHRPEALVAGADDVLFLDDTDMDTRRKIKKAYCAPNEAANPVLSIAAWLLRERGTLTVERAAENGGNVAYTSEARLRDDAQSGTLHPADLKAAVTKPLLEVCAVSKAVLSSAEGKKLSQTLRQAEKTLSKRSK
The test is described as follows: Trypanosoma cruzi tyrosyl tRNA synthetase (TcYRS) _High Tyrosine SOP. Also: in the data most compounds retested in dose-response had high values. Type of test: functional. The conditions noted are these: 30 µM.

Test [7] concerns the target T4, Tyrosyl-tRNA synthetase, putative (Trypanosoma cruzi (strain CL Brener)). The test is described as follows: Trypanosoma cruzi tyrosyl tRNA synthetase (TcYRS) SOP. The class given is functional. The conditions noted are these: 30 µM.
Test [8] has as its target Chromo domain-containing protein 1 (Saccharomyces cerevisiae (strain ATCC 204508 / S288c) (Baker's yeast)) (UniProt P32657). Briefly: ScCHD-1 Enzyme Inhibition Assay. Also: in the data most compounds retested in dose-response had high values. The class given is functional. The conditions noted are these: 30 µM.

Sequence of Chromo domain-containing protein 1 (Saccharomyces cerevisiae (strain ATCC 204508 / S288c) (Baker's yeast)) (P32657 whole entry, the tested form may be a part): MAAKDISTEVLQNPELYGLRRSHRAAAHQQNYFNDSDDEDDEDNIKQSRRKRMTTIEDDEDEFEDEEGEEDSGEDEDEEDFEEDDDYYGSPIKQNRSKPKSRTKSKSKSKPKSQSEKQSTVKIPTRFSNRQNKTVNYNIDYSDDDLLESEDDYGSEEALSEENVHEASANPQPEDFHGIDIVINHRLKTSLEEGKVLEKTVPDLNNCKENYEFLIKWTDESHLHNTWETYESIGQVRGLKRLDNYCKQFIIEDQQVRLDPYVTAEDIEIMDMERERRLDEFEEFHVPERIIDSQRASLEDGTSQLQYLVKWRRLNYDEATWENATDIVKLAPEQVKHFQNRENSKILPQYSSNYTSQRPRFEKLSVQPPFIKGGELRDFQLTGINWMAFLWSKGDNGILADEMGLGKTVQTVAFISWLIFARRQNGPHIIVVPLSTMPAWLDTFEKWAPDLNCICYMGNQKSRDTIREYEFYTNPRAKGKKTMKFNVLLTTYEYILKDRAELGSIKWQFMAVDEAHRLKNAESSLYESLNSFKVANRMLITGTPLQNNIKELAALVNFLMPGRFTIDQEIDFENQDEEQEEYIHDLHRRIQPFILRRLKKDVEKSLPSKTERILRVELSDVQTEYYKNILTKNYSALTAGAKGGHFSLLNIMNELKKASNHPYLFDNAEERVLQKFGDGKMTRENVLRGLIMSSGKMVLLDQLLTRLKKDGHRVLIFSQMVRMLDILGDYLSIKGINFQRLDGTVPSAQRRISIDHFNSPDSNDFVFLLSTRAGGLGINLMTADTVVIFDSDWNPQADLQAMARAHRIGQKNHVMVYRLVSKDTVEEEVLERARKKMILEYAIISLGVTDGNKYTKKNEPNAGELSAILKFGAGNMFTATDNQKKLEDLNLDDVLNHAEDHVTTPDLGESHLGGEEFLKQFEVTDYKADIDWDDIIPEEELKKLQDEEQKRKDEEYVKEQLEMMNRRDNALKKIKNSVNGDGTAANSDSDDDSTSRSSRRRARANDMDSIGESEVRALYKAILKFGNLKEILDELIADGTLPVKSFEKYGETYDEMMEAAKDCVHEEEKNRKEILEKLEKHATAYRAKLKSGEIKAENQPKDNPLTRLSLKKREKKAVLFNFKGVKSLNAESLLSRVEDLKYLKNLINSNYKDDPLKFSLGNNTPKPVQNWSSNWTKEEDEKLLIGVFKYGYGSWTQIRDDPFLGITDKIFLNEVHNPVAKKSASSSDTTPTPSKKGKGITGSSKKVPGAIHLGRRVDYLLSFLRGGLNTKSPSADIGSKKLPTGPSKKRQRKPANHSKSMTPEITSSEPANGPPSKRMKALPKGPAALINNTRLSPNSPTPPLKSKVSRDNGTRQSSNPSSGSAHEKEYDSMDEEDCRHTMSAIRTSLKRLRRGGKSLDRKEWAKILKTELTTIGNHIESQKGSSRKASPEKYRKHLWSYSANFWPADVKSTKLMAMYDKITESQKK

Consider `O=C(C1=CCCCC1)N1CCC2(CC1)COC(COc1ccccn1)C2` (stereo not given), for which the Percent Effect was -4.78% in test [1]; 9.09% in test [2]; 2.76% in test [3]; -0.292% in the test with Trypanosoma cruzi; -0.405% in test [4]; 18.1% in [5]. Also, the Percent Effect in the test listed under Homo sapiens was -0.0236%; in test [6], 3.68%; in [7] it was 17.9%; in test [8], -3.36%.
As for `COCCC(=O)N1CCC2(CC1)CC(c1ccccc1)CN(C)C2` (stereo not given), the Percent Effect in test [1] was -6.06%; in test [2], 5.41%; in [3] it was 7.24%; with Trypanosoma cruzi, 2.42%; in test [4] it was 1.75%; in [5], 18.7%. The Percent Effect in the test listed under Homo sapiens was -4.11%; in [6], 4.79%; in test [7], 12.2%; in test [8], -5.37%.
As to `Cc1csc(N2CCCN(C(=O)c3cnns3)CC2)n1`, the Percent Effect in test [1] is -2.47%; in test [2] it was -2.67%; in [3], -0.659%; in the test on Trypanosoma cruzi, -0.803%; in test [4], -1.33%; in test [5] it was -0.255%. Moreover, the Percent Effect is -0.448% in the test listed under Homo sapiens, 0.526% in test [6], 0% in [7] and 4.48% in test [8].
Turning to `N#Cc1ccccc1OCCN1CCn2c(nnc2C2CC2)C1`, the Percent Effect in [1] was 1.03%; in [2] it was 2.67%; in test [3] it was -0.123%; with Trypanosoma cruzi, -0.602%; in [4] it was -0.444%; in test [5], 5.85%. Also, the Percent Effect was -1.08% in the test filed under Homo sapiens, 2.63% in test [6], 2.56% in test [7] and -0.472% in test [8].
`CC(C)(C)C(=O)N1C[C@H](c2ccsc2)[C@H]2CN(Cc3cccs3)CC[C@H]21`: the Percent Effect is -0.241% in test [1]; 17.3% in [2]; -5.01% in test [3]; 2.37% in the test on Trypanosoma cruzi; 2.65% in [4]; 17.1% in test [5]. For the same molecule, the Percent Effect in the test filed under Homo sapiens was 56.8%; in test [6] it was 2.12%; in [7], 17.5%; in test [8], -22%.
In the case of `CCOC(=O)N1CCN(C(=O)c2ccc3ccn(C)c3c2)CC1`, the Percent Effect in test [1] is -3.31%; in test [2] it was 0%; in test [3], 29%; with Trypanosoma cruzi it was 7.47%; in test [4] it was -8.74%; in test [5], 11.6%. The Percent Effect is 9.78% in the test filed under Homo sapiens, 4.79% in test [6], 7.32% in test [7] and 5.11% in test [8].
Take `CN(C)C(=O)[C@@H]1C[C@@H]2CCN(Cc3ccc4c(c3)OCO4)C[C@@H]2O1`: the Percent Effect in test [1] was -2.52%; in test [2] it was -1.3%; in [3], -0.448%; in the test on Trypanosoma cruzi it was -1.07%; in [4], -2.83%; in [5], 6.62%. Also, the Percent Effect in the test listed under Homo sapiens is -0.537%; in test [6], -2.63%; in test [7], -2.56%; in test [8], -0.196%.
On to `COC(=O)COc1nc(CC(C)C)c2c(c1C#N)CCCC2`, for which the Percent Effect in [1] was -4.25%; in test [2], 2.7%; in test [3], -5.64%; in the test with Trypanosoma cruzi, -7.86%; in [4], -5.94%; in test [5], 10.6%. Further, the Percent Effect in the test filed under Homo sapiens is 38.2%; in test [6], -2.66%; in test [7] it was 4.88%; in test [8], -4.12%.
Turning to `CCN(Cc1cccc2c1OCO2)C(=O)Nc1ccncc1`, the Percent Effect in [1] was -0.455%; in test [2], -2.6%; in test [3], 12.1%; in the test with Trypanosoma cruzi it was -2.8%; in test [4], -2.25%; in test [5] it was 2.81%. Further, the Percent Effect was determined as 34.4% in the test listed under Homo sapiens, 0.98% in [6], 0% in [7] and 5.59% in [8].
As to `Cc1ccc2oc(C(=O)N3CCc4nnc(N(C)C)cc4C3)cc2n1`, the Percent Effect in test [1] is -3.69%; in test [2], 10.7%; in test [3], 5.58%; with Trypanosoma cruzi, 3.21%; in [4], 0.887%; in test [5], 12.8%. For the same molecule, the Percent Effect was 4.8% in the test filed under Homo sapiens, 4.74% in test [6], 5.13% in test [7] and -10.7% in test [8].
On to `CC(=O)N(Cc1ncc(C)o1)C1CCN(CCCc2cnn(C)c2)C1` (stereo not given), for which the Percent Effect in [1] was -1.84%; in test [2], 18.7%; in test [3], -5.35%; in the test on Trypanosoma cruzi, 1.41%; in test [4], -3.99%; in test [5], 26.2%. Further, the Percent Effect was 2.97% in the test filed under Homo sapiens, 4.74% in test [6], 12.8% in test [7] and -12.6% in test [8].
